Hits are enriched below; roughly 4.1% of the tested compounds scored in any of these assays.
hcDAF12 agonist = activators of H. contortus DAF-12 nuclear receptor | AID 652067 | activation, % at 6.8 µM | 370,000 compounds, 1.4% hits | HEK293 hcDAF-12 lit1-tk-luc reporter, luminescence; 0% DMSO, 100% Δ7-dafachronic acid;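 active means activation above the mean of all tested compounds plus 3 SD, cut at about 5.5% in these data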
ssDAF-12 act = S. stercoralis DAF-12 activation, primary screen; HEK293 ssDAF-12/GRIP1 lit1-tk-luc reporter, luminescence; % of 3 µM dafachronic acid response; activation, % at 6.8 µM; 370,000 compounds, 1% hits;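 active means activation above the mean over all tested compounds plus 3 SD, cut at about 0.9% in these data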
DAX1 inh-1 = inhibitors of DAX1 repression of SF-1 activated StAR promoter; 370,000 compounds, 1.1% hits; HEK293T StAR-luciferase reporter, SF-1/DAX-1 repression relief; AID 652010; inhibition, % at 6.8 µM;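 active means inhibition above the mean over all tested compounds plus 3 SD, cut at about 3.6% in these data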;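 further: higher inhibition means more luminescence from relief of DAX-1 repression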
DAX1 inh-2 = inhibits human nuclear receptor DAX1. P51843. HEK293 Gal4-DAX1 luciferase reporter, luminescence. inhibition, % at 6.75 µM. 340,000 compounds, 0.99% hits;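 active means inhibition above the mean over all tested compounds plus 3 SD, cut at about 4.2% in these data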;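 further: inhibition shows as a rise in luminescence from relieved DAX1 repression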
Target sequence (P51843 207-470 limits assumed): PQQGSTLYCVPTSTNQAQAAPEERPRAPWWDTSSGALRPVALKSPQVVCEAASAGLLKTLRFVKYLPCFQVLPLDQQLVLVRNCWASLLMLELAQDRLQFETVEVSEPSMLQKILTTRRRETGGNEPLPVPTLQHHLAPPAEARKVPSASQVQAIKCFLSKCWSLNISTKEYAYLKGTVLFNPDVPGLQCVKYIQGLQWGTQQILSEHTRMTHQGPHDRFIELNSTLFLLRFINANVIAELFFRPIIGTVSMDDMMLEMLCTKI
hgDAF12 agonist = activates the H. glycines DAF-12 receptor ligand-binding domain; HEK293 GAL4-hgDAF12 UAS-luciferase reporter, agonist luminescence; normalized to butyrate control; activation, % at 6.8 µM; 370,000 compounds, 1.8% hits; AID 687014;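 active means activation above a cutoff set at the mean of all screened compounds plus 3 SD, cut at about 10% in these data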
DAX1 conf = NR0B1 (human) inhibition, confirmation | inhibition, % at 6.8 µM | 2,400 compounds, 87% hits | HEK293T StAR-promoter luciferase reporter, SF-1/DAX-1 repression | shares compounds with DAX1 inh-1;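 active means inhibition above the average of every tested compound plus 3 SD, cut at about 3.8% in these data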;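 further: active compounds raise luminescence by relieving repression of the StAR reporter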
SF1 AF2mut Luc = counter-screen for DAX1 inhibitors: nonselective inhibitors with SF-1 AF2 mutant; shares compounds with DAX1 inh-1; 2,400 compounds, 78% hits; AID 652136; HEK293 StAR-luciferase, luminescence; inhibition, % at 6.8 µM;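 active means inhibition above the mean of all tested compounds plus 3 SD, cut at about 3% in these data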
A number is an active result; - = inactive; . = no result given.

SMILES	hcDAF12 agonist	ssDAF-12 act	DAX1 inh-1	DAX1 inh-2	hgDAF12 agonist	DAX1 conf	SF1 AF2mut Luc
Clc1ccc([C@H]2OC[C@@]3(CNCc4ccccn4)CS[C@H](c4ccc(Cl)cc4)N23)cc1	-	-	-	.	-	.	.
Cc1ccccc1OCCN1C(=O)c2ccccc2C1=O	-	-	-	-	-	.	.
N#C/C(=N\Nc1cccc(F)c1)C(=N)N1CCCCCC1	-	1.7	6.8	7.0	13	19	8.6
Cc1ccc(-c2nc3ccc(Br)cn3c2Cc2ccsc2)cc1	-	1.1	4.7	.	21	8.6	5.8
COc1ccc(/C=C/c2cc(O)cc(O[C@@H]3O[C@H](CO)[C@@H](O)[C@H](O)[C@H]3O)c2)cc1O	-	-	5.2	.	-	13	7.4
O=C(CSc1nnc(-c2ccc(Br)cc2)o1)Nc1cccc(C(=O)O)c1	-	-	5.0	-	-	6.1	5.4
CCOC(=O)c1c(C)[nH]c(C(=O)OCc2ccc(F)cc2)c1C	-	-	5.7	-	-	7.5	5.8
Cc1ccc(C(=O)CN2C(=O)NC3(CCCCCC3)C2=O)c(C)c1	-	-	5.5	-	-	4.2	3.8
CC(=O)c1cc(-c2ccc(-c3cc(C(=O)O)c4ccccc4n3)cc2)c(=O)n2c1CCC2	-	-	-	.	-	.	.
Cc1cc(NC(=O)NC(=O)c2ccccc2F)no1	-	-	5.2	-	-	8.7	-
NC(=O)C1CCN(C(=O)c2cc3c(s2)CCCC3)CC1	-	-	5.7	-	-	4.9	-
CCCOC1CCCN(C(=O)c2cc(COc3c(F)cccc3F)on2)C1 (stereo unspecified)	-	-	4.5	-	-	4.4	5.5
Cc1ccc(NC(=O)c2ccc(-c3cc(Cl)ccc3Cl)o2)c(C)c1	-	-	5.9	.	-	-	-
CCN(CC)C(=O)[C@H]1C[C@H](CC(=O)NCCN2CCOCC2)C(=O)N2CCc3c([nH]c4ccc(Cl)cc34)[C@]12C	-	-	-	-	-	.	.
COc1cccc(/C=N/NC(=O)CNC(=O)COc2ccccc2)c1O	-	-	-	-	-	.	.
Cc1noc(C)c1COc1ccc(C(=O)Nc2cccnc2)cc1	-	-	-	-	-	.	.
Cc1nc2nc(-c3ccc(Cl)cc3)cn2nc1C	-	-	6.2	-	-	9.4	2.9
COc1cccc(N2CCN(C(=O)c3ccc(CS(=O)c4ccccc4Cl)o3)CC2)c1 (stereo unspecified)	-	-	11	-	-	14	-
CCN1CCN(CC(=O)Nc2cc(C)on2)CC1	-	-	-	-	-	.	.
Nc1[nH]c(C(=O)c2ccccc2)c(-c2cccc(C(F)(F)F)c2)c1C(=O)NCCc1c[nH]c2ccccc12	-	-	-	.	-	.	.
COCCn1c(/C=C/c2ccccc2)nc2ccccc21	-	-	9.8	-	11	9.7	3.5
C=CCOC(=O)N[C@H](c1ccccc1)[C@H](C)/C=C/CC(=O)OC	-	-	-	.	-	.	.
COc1ccc(-c2cnc3c(NC=O)cc(-c4ccccc4OC)cn23)cc1OC	-	-	11	.	-	30	-
CC(=O)N1CC=C2C(C#N)=C(N)C(C#N)(C#N)C(CCc3ccccc3)C2C1 (stereo unspecified)	-	-	-	-	-	.	.
O=C(Nc1ccc(Cl)cc1Cl)c1ccc2c(=O)n3c(nc2c1)CCC3	-	-	8.7	-	-	11	7.5
SMILES	hcDAF12 agonist	ssDAF-12 act	DAX1 inh-1	DAX1 inh-2	hgDAF12 agonist	DAX1 conf	SF1 AF2mut Luc
O=S(=O)(Nc1cccc(-c2ccc(N3CCCCCC3)nn2)c1)c1ccc(F)cc1	-	-	5.7	-	-	-	-
CC(C)N(C(N)=NC(=O)OCc1ccccc1)C(C)C	-	-	-	.	-	.	.
O=C(Nc1cc2c(oc1=O)CCCC2=O)c1cccc(Cl)c1	-	-	-	-	-	.	.
COCCNC(=S)N(C)[C@H]1C[C@H]2c3[nH]c4c(-c5ccc6c(c5)OCO6)cccc4c3CCN2C(=O)[C@H]1[C@H](C)O	-	-	-	.	-	.	.
N#Cc1ccc(-c2nc3c4ccccc4ccn3c2Cc2ccccc2C(F)(F)F)cc1	-	-	-	.	-	.	.
Cc1cc(NC(=O)c2ccccc2Cl)no1	-	-	-	-	-	.	.
Cc1ccc(NC(=O)c2nc[nH]c2C(=O)Nc2ccc(C)cc2)cc1	-	-	-	-	-	.	.
O=C(Nc1nnc(SCc2ccccc2F)s1)C1=COCCO1	-	-	5.8	-	-	6.4	-
O=S(=O)(NCc1cn(Cc2ccccc2)nn1)c1ccccc1Br	-	-	-	.	-	.	.
Cn1cnc2cc(NC(=O)c3ccc(Cl)cc3)ccc21	-	-	6.6	-	12	14	6.4
Cn1cnc2cc(NC(=O)c3cccs3)ccc21	-	-	4.6	5.7	-	3.8	3.7
C=CCn1c(NCc2ccccc2O)nc2ccccc21	-	-	-	-	-	.	.
CC(C)N(C(=O)[C@H]1C[C@H](CC(=O)NCCN2CCOCC2)C(=O)N2CCc3c([nH]c4ccc(Cl)cc34)[C@]12C)C(C)C	-	-	5.5	-	-	-	-
CCOc1ccccc1C(=O)Nc1ccc2nc(C)[nH]c(=O)c2c1	-	-	-	.	-	.	.
COc1ccc(C=C2CCc3ccccc3C2=O)cc1	-	-	6.6	.	-	7.2	-
O=C(NCCc1ccccc1)OCc1cn(Cc2ccc(F)cc2)nn1	-	-	-	.	-	.	.
C[C@@H]1CN([C@@H](C)CO)S(=O)(=O)c2ccc(-c3cccc(C#N)c3)cc2O[C@@H]1CN(C)C(=O)c1ccc(F)cc1	-	-	-	-	-	.	.
O=[N+]([O-])c1ccc(Cl)c(S(=O)(=O)Nc2cccc(-c3ccc(N4CCOCC4)nn3)c2)c1	-	-	5.5	-	-	9.5	4.5
COc1ccccc1Nc1nnc(SCC2CCCCO2)s1 (stereo unspecified)	6.0	-	5.7	-	11	4.5	-
COC(=O)[C@]12C[C@H](CC(=O)NCCC(C)C)C(=O)N(Cc3ccc(Cl)cc3Cl)C1=C[C@H](C(C)(C)C)O[C@@H]2C	-	-	-	.	-	.	.
COC1=C[C@H](C(=O)NCc2ccc(Cl)cc2)C(C)C(c2ccccc2)CC1=O (stereo partly specified)	-	-	-	.	-	.	.
O=C1c2ccccc2C(=O)c2cc(NC(=O)C3CC3)ccc21	-	-	-	-	-	.	.
COC(=O)c1cc(-c2ccc(OC)c(OC)c2)c(=O)n2c1CCC2	-	-	-	.	-	.	.
Cc1[nH]nc(Nc2ccccc2)c1[N+](=O)[O-]	-	-	-	-	-	.	.
CCOc1ccc(C(=O)COC(=O)c2nc3nccc(C)n3n2)cc1	-	-	4.9	-	-	-	-
Nc1c(C(=O)Nc2ccc3c(c2)OCCO3)nnn1Cc1cccc(Br)c1	-	-	9.3	-	-	9.0	5.9
CCOC(=O)c1c(C)[nH]c(C(=O)COC(=O)C2CC2)c1C	-	-	5.2	-	-	-	-
C=CCN1C(=O)[C@@H](CC(=O)N2CCC(c3ccccc3)CC2)[C@]2(C(=O)OC)CCCCC=C12	-	-	-	.	-	.	.
